Reference: PubChem BioAssay (NCATS)
Records with an inconclusive call do not appear. Where a call stands in place of a potency, no number is given. The source made the active and inactive calls. Unless noted, calls come from the whole dose curve.

How the values were obtained:
[1] = Primary qHTS for inhibitors of SARS-S pseudo-typed particle cell entry (AID 1479145); note: nearly all actives have a fitted effect of over 45% in size; note: potency is the fitted concentration of half-maximal effect
[2] = Primary qHTS for Huh7 cytotoxicity: counterscreen for inhibitors of MERS-S pseudotyped particle cell entry (AID 1479147)
[3] = Primary qHTS for inhibitors of MERS-S pseudo-typed particle cell entry (AID 1479149); note: nearly all actives have a fitted effect of over 60% in size; note: potency is the fitted concentration of half-maximal effect
[4] = Primary qHTS for Vero E6 cytotoxicity: counterscreen for inhibitors of SARS-S pseudo-typed particle cell entry (AID 1479150)
[5] = Primary qHTS for inhibitors of La Crosse Virus (LACV) - induced cell death in SH-SY5Y cells (AID 1508616; active = well fitted curve in the direction sought with a large enough effect; an effect the other way counts as inactive or inconclusive;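 note: top concentration of the series differs between compounds; higher means more rescue of cells from virus-induced death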)
Outline: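 Screening measures cell viability in LACV-infected SH-SY5Y cultures. Compound was added before virus (0.01 MOI), and ATP was detected by luminescence 6 days later.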

[6] = molecular target: Calcium and integrin-binding protein 1 (Homo sapiens) (UniProt Q99828); test: Validation qHTS for Identification of Calcium Integrin Binding protein 1 (CIB1) Competitor (AID 1508618; active = well fitted curve in the direction sought with a large enough effect; an effect the other way counts as inactive or inconclusive)
Outline: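 CIB1-GST (1 uM final) in 5 mM HEPES pH 7.4, 125 mM NaCl, 5 mM CaCl2, 0.01% Tween20 was preincubated 15 min at room temperature with compound (up to 114 uM), then FITC-alphaIIb peptide (100 nM) added for 15 min; fluorescence polarization read.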

[7] = molecular target: Calcium and integrin-binding protein 1 (Homo sapiens) (UniProt Q99828); test: Primary qHTS for Identification of Calcium Integrin Binding Protein 1 (CIB1) Competitor (AID 1508620; active = well fitted curve in the direction sought with a large enough effect; an effect the other way counts as inactive or inconclusive;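 note: GST tagged CIB1 binding a fluorescein labelled alphaIIb integrin peptide tracer; top concentration of the series differs between compounds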)
Outline: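 CIB1-GST (1 uM final) and compound incubated 15 min at room temperature before adding FITC-alphaIIb peptide tracer (100 nM final). Competition for binding read by fluorescence polarization (ex 480, em 540) after another 15 min at room temperature.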

Sequence of Calcium and integrin-binding protein 1 (Homo sapiens) (Q99828 whole entry, looked up): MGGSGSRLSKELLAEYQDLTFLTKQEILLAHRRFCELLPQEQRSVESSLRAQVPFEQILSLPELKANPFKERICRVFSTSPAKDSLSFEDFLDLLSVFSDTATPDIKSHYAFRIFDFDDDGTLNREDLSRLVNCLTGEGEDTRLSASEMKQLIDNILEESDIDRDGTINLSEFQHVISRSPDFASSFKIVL

Compound	Potency [1]	Potency [2]	Potency [3]	Potency [4]	Potency [5]	Potency [6]	Potency [7]
NS(=O)(=O)Cc1noc2ccccc12	inactive	inactive	inactive	inactive			
COC(c1ccccc1)(c1ccccc1)[C@H](Oc1nc(C)cc(C)n1)C(=O)O	inactive	inactive	inactive	inactive			
N[C@@H]1CONC1=O	inactive	inactive	inactive	inactive			
C[C@@H](c1ncncc1F)C(O)(Cn1cncn1)c1ccc(F)cc1F (stereo partly specified)	inactive	inactive	inactive	inactive			
O=C1CCC(N2C(=O)c3ccccc3C2=O)C(=O)N1 (stereo unspecified)	inactive	inactive	inactive	inactive			
Nc1nnc(-c2cccc(Cl)c2Cl)c(N)n1	inactive	inactive	inactive	inactive			
Cc1cn[nH]c1	inactive	inactive	inactive	inactive			
CN(C)c1cc(NC(=O)CNC(C)(C)C)c(O)c2c1C[C@@H]1C[C@H]3[C@H](N(C)C)C(=O)C(C(N)=O)=C(O)[C@@]3(O)C(=O)C1=C2O	inactive	inactive	inactive	inactive			
CCCCC1=NC2(CCCC2)C(=O)N1Cc1ccc(-c2ccccc2-c2nn[nH]n2)cc1	inactive	inactive	inactive	inactive			
COc1cc2nc(N3CCN(C(=O)C4CCCO4)CC3)nc(N)c2cc1OC (stereo unspecified)	inactive	inactive	inactive	inactive			
O=C(NCCN1CCOCC1)c1ccc(Cl)cc1	inactive	inactive	inactive	inactive			
CC[C@@H]([C@H](C)O)n1ncn(-c2ccc(N3CCN(c4ccc(OC[C@@H]5CO[C@@](Cn6cncn6)(c6ccc(F)cc6F)C5)cc4)CC3)cc2)c1=O	14.1 µM (active)	inactive	12.6 µM (active)	inactive			
NC(=Nc1ccccc1)Nc1ccccc1	inactive	inactive	inactive	inactive			
COc1cc2c(cc1OC)[C@@H]1CC(=O)[C@@H](CC(C)C)CN1CC2	inactive	inactive	inactive	inactive			
COCCCOc1cc(C[C@@H](C[C@H](N)[C@@H](O)C[C@H](C(=O)NCC(C)(C)C(N)=O)C(C)C)C(C)C)ccc1OC	inactive	inactive	inactive	inactive			
COc1cc(C(=O)NCc2ccc(OCCN(C)C)cc2)cc(OC)c1OC	inactive	inactive	inactive	inactive			
CC(=O)Oc1cc2c(s1)CCN(C(C(=O)C1CC1)c1ccccc1F)C2 (stereo unspecified)	inactive	inactive	inactive	inactive			
CN(CCOc1ccc(CC2SC(=O)NC2=O)cc1)c1ccccn1 (stereo unspecified)	inactive	inactive	inactive	inactive			
CCN(C)C(=O)Oc1cccc([C@H](C)N(C)C)c1	inactive	inactive	inactive	inactive			

Compound	Potency [1]	Potency [2]	Potency [3]	Potency [4]	Potency [5]	Potency [6]	Potency [7]
CCCNC(=O)NS(=O)(=O)c1ccc(Cl)cc1	inactive	inactive	inactive	inactive			
C[C@](N)(Cc1ccc(O)c(O)c1)C(=O)O	inactive	inactive	inactive	inactive			
Cc1[nH]c(=O)c(C#N)cc1-c1ccncc1	inactive	inactive	inactive	inactive			
O=C(O)CCCc1ccccc1	inactive	inactive	inactive	inactive			
O=C1NC(=O)C(c2ccccc2)(c2ccccc2)N1	inactive	inactive	inactive	inactive			
Oc1cn2c(n1)Nc1ccc(Cl)c(Cl)c1C2	inactive	inactive	inactive	inactive			
Cc1ccc(S(=O)(=O)NC(=O)NN2CC3CCCC3C2)cc1 (stereo unspecified)	inactive	inactive	inactive	inactive			
NC(=O)OCC(COC(N)=O)c1ccccc1	inactive	inactive	inactive	inactive			
O=C1NC(c2ccccc2)(c2ccccc2)C(=O)N1COP(=O)(O)O	inactive	inactive	inactive	inactive			
Clc1ccc(C(c2ccccc2Cl)C(Cl)Cl)cc1 (stereo unspecified)	inactive	inactive	inactive	inactive			
COc1ccc(C(CN(C)C)C2(O)CCCCC2)cc1 (stereo unspecified)	inactive	inactive	inactive	inactive	inactive		
CC(=O)Nc1nnc(S(N)(=O)=O)s1	inactive	inactive	inactive	inactive			
C1N2CN3CN1CN(C2)C3	inactive	inactive	inactive	inactive			
CC[C@@H](CO)NC(=O)[C@@H]1C=C2c3cccc4[nH]cc(c34)C[C@H]2N(C)C1	inactive	inactive	inactive	inactive	inactive		
CC(C)NCC(O)c1ccc(O)c(O)c1 (stereo unspecified)	inactive	inactive	inactive	inactive			
NCC1(CC(=O)O)CCCCC1	inactive	inactive	inactive	inactive	inactive	inactive	inactive
O=P1(NCCCl)OCCCN1CCCl (stereo unspecified)	inactive	inactive	inactive	inactive	inactive		inactive
N[C@@H]1C[C@H]1c1ccccc1	inactive	inactive	inactive	inactive	inactive		inactive
O=c1[nH]cnc2c1ncn2[C@H]1CC[C@@H](CO)O1	inactive	inactive	inactive	inactive			
